# Assay results taken from PubChem BioAssay (NCI).
# Compounds without any hit were thinned out: in the full panel of roughly 83,000, 20% have a hit.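 48-hour exposure, single concentration, 96-well plates; percent growth endpoint where 0 means no net growth. Active: below 10.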 Values without a mark were called inactive. Activity calls are given as the source filed them.
# Assays:
# Test in all cases: NCI-60 one-dose screen, 48 h (100 = growth as untreated, 0 = no growth, -100 = all killed)
# Details in all cases: 10 µM unless noted
# NCI-H23 lung = system: NCI-H23 lung
# NCI-H226 lung = system: NCI-H226 lung
# NCI-H322M lung = system: NCI-H322M lung
# HOP-62 NSCLC = system: HOP-62 NSCLC
# NCI-H460 lung = system: NCI-H460 lung
# HOP-92 NSCLC = system: HOP-92 NSCLC
# NCI-H522 lung = system: NCI-H522 lung
# A549/ATCC NSCLC = system: A549/ATCC NSCLC
# 786-0 renal = system: 786-0 renal
# COLO 205 colon = system: COLO 205 colon
# DU-145 prostate = system: DU-145 prostate
# MALME-3M melanoma = system: MALME-3M melanoma
# MDA-MB-231 breast = system: MDA-MB-231 breast
# RXF 393 renal = system: RXF 393 renal
# SF-268 CNS = system: SF-268 CNS
# SF-295 CNS = system: SF-295 CNS
# SF-539 CNS = system: SF-539 CNS
# UACC-257 melanoma = system: UACC-257 melanoma
# M14 melanoma = system: M14 melanoma
# K-562 leukemia = system: K-562 leukemia
Compound,growth (NCI-H23 lung),growth (NCI-H226 lung),growth (NCI-H322M lung),growth (HOP-62 NSCLC),growth (NCI-H460 lung),growth (HOP-92 NSCLC),growth (NCI-H522 lung),growth (A549/ATCC NSCLC),growth (786-0 renal),growth (COLO 205 colon),growth (DU-145 prostate),growth (MALME-3M melanoma),growth (MDA-MB-231 breast),growth (RXF 393 renal),growth (SF-268 CNS),growth (SF-295 CNS),growth (SF-539 CNS),growth (UACC-257 melanoma),growth (M14 melanoma),growth (K-562 leukemia)
COc1ccc(-c2cc(-c3ccc(Nc4ccnc5cc(Cl)ccc45)cc3)nc(N3CCOCC3)n2)cc1,68%,69.4%,87%,81.6%,13.3%,67.2%,48%,12.3%,69.6%,44.7%,21.7%,-39.1% (active),52.4%,34.9%,72.1%,94.6%,-41.1% (active),79%,12.9%,–
CCOC(=O)C(C)(C#N)C1C=CCCC1 (stereo not given),83.3%,97.9%,80.4%,89.8%,98.8%,78.2%,104%,92.5%,87%,106%,97.1%,102%,95.5%,98.8%,93.8%,84.3%,91.8%,93.6%,81.2%,–
CC/C=C\C[C@H]1C/C=C2/C(=O)C=C[C@H]2C/C=C\CCCC(=O)O1,39.4%,40.5%,37.7%,22.5%,27.4%,51.2%,-17.7% (active),29.5%,24.7%,6.26% (active),15%,75.1%,40.5%,36.6%,39.9%,23.3%,14.7%,47.1%,19.1%,–
NC(CSC(c1ccccc1)(c1ccccc1)c1ccc(Cl)cc1)C(=O)O (stereo not given),8.79% (active),47.2%,36.5%,27.5%,7.15% (active),-15.9% (active),5.69% (active),-9.59% (active),25.6%,-13% (active),-49.7% (active),22.6%,-32.8% (active),–,16.2%,13.8%,-12.3% (active),–,-24.2% (active),–
NC(N)=N/N=C(/c1ccccc1)c1ccc(F)cc1,3.78% (active),8.06% (active),39.3%,19.7%,6.84% (active),-16.9% (active),-44.8% (active),-15.1% (active),18.6%,-47% (active),-19.7% (active),36.5%,-18.9% (active),–,14.2%,3.89% (active),-33.5% (active),–,-3.19% (active),–
CCc1nc(N)nc(N)c1C#CC(C)c1cc(-c2ccnc(C)c2)c2oc(C)nc2c1 (stereo not given),5.82% (active),44.7%,25.3%,-2.79% (active),2.7% (active),-0.67% (active),18.2%,3.87% (active),6.31% (active),0.792% (active),8.31% (active),36.7%,25.6%,-5.33% (active),1.29% (active),5.73% (active),-27.3% (active),30.9%,-9.02% (active),–
O=C1C=CC(=O)N1c1ccc2c(c1)Cc1cc(F)ccc1-2,101%,99.3%,93%,93.8%,111%,83.4%,91.1%,97.9%,112%,94%,112%,94.4%,92.3%,92.2%,99.7%,–,101%,64.7%,107%,–
CC(=O)Nc1ccc(-n2c(O)c(/C=N/NC(=O)Cc3ccccc3Nc3c(Cl)cccc3Cl)sc2=S)cc1,95.4%,104%,102%,99.7%,101%,92.7%,94.2%,101%,102%,–,105%,108%,107%,105%,94.4%,99.4%,98.4%,103%,103%,94.6%
COc1ccc(/C=C\c2cc(OC)c(OC)c(OC)c2)cc1OCC(=O)Nc1ccc2nc(C)sc2c1,37.6%,24.8%,69.9%,44.4%,24.5%,52%,-2.14% (active),30.5%,79.6%,–,64.6%,42.2%,37.1%,70.3%,52.1%,–,57.1%,58.5%,25.9%,18.4%
